The record followed here is PubChem BioAssay (NCATS).

Inconclusive results are not listed. A call without a number means that no potency is given here. Calls of active or inactive are those of the source. Calls follow the shape of the dose curve; as a rule, active = well fitted cell-killing curve with a large enough effect; inconclusive = small, poorly fitted or top-dose-only effect; inactive = no such curve, though single readings can be large or run the other way.
Potency is read from the fitted curve at half-maximal effect.

The nature of this assay: qHTS of pediatric cancer cell lines to identify multiple opportunities for drug repurposing: Primary screen for NB-EBc1 cells (AID 1347095). Particulars: NB-EBc1 neuroblastoma viability, CellTiter-Glo luminescence, 48 h; series mostly up to 46 µM. The procedure, abridged: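 Readout: CellTiter-Glo luminescence, 48 h treatment. Controls DMSO (neutral) and bortezomib 2.3 µM final (positive). Potency and efficacy taken from primary-screen concentration-response curves.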
`CCCOC(=O)c1ccc(O)cc1`: the Potency entry is “inactive”. For `O=C(O)Cc1cccc(-c2cc(CCCCCCc3ccc(O[C@H]4O[C@H](CO)[C@@H](O)[C@H](O)[C@@H]4O)c(-c4cccc(CC(=O)O)c4)c3)ccc2O[C@H]2O[C@H](CO)[C@@H](O)[C@H](O)[C@@H]2O)c1`, the activity change, negative = cytotoxic was 9.49% [at 0.597 µM] (inactive). Turning to `O=C(O)/C=C\C(=O)O`, the Potency entry is “inactive”. Still for that read-out and setting: then `CC(C(=O)O)c1ccc2c(c1)[nH]c1ccc(Cl)cc12` (stereo unspecified), with “inactive”; and `O=C(CCN1CCN(CCO)CC1)N1c2ccccc2Sc2ccc(C(F)(F)F)cc21`, with “inactive”.

For `c1ccc2sc(SN3CCOCC3)nc2c1`, the Potency result was “inactive”.

Consider `O=C(OCc1ccccc1)c1ccccc1`, for which the Potency result was “inactive”.

Consider `Nc1c(CC(=O)O)cccc1C(=O)c1ccc(Br)cc1`, for which the Potency result is “inactive”.

Turning to `CC(=O)c1ccc(OCC(=O)N2CCCCC2)cc1`, the Potency entry was “inactive”. Same read-out and setting: then `CNC(=O)c1c(I)c(NC(=O)CCCCC(=O)Nc2c(I)c(C(=O)O)c(I)c(C(=O)NC)c2I)c(I)c(C(=O)O)c1I`, with “inactive”; and `O=C(O)c1cc(O)c(O)c(O)c1`, with “inactive”. Same read-out and setting: then `C=CCCCCCCCCC(=O)O`, with “inactive”; and `Cc1ccc(C(=O)c2ccc(CC(=O)O)n2C)cc1`, with “inactive”; and `Nc1nc2ccc([N+](=O)[O-])cc2s1`, with “inactive”. Still for that read-out and setting: then `COc1ccnc2c1CCCCC2S(=O)c1nc2ccccc2[nH]1` (stereo unspecified), with “inactive”; and `N=C(N)N`, with “inactive”.

As to `O=Cc1ccc(O)c(O)c1O`, the Potency result is “inactive”. Same read-out and setting: the entry for `CCCCCCCC/C=C/C(=O)O` is “inactive”; for `Nc1ccc(C(=O)O)c(O)c1` it is “inactive”; for `CC1(C)S[C@@H]2[C@H](NC(=O)[C@H](N)c3ccccc3)C(=O)N2[C@H]1C(=O)O` it is “inactive”. On the same count and under the same terms, the entry for `CN(C)[C@@H]1C(=O)C(C(=O)NCN2CCCC2)=C(O)[C@@]2(O)C(=O)C3=C(O)c4c(O)cccc4[C@@](C)(O)C3C[C@@H]12` (stereo partly specified) is “inactive”; for `CCCCCCCCCCCCOCCO` it is “inactive”; for `CC(=O)SCC(CC(=O)c1ccc(C)cc1)C(=O)O` (stereo unspecified) it is “inactive”. Regarding `O=C(O)c1ccccc1Nc1cccc(C(F)(F)F)c1`, the Potency result was “inactive”. Same read-out and setting: then `CCOc1ccc2nc(S(N)(=O)=O)sc2c1`, with “inactive”; and `CCCSc1ccc2nc(NC(=O)OC)[nH]c2c1`, with 266 nM (active); and `O=C(/C=C/c1ccccc1)NCCO`, with “inactive”. Same read-out and setting: then `CCCCCCOc1ccccc1C(N)=O`, with “inactive”; and `CCOC(=O)c1ccccc1O`, with “inactive”. The same measure, in the same setting: the entry for `COc1cc2c3cc1Oc1cc(ccc1O)C[C@@H]1c4c(cc(OC)c(O)c4Oc4ccc(cc4)C[C@@H]3N(C)CC2)CC[N+]1(C)C` is “inactive”; for `O=C(O)Cc1ccc2c(c1)C(=O)c1ccccc1CO2` it is “inactive”. In the case of `Cc1c(N)c(=O)n(-c2ccccc2)n1C`, the Potency entry was “inactive”. On to `Clc1ccccc1-c1nc(-c2ccncc2)no1`, for which the Potency result was “inactive”. On to `CC(C)(C)c1nnc(NS(=O)(=O)c2ccc(N)cc2)s1`, for which the Potency result is “inactive”. Same read-out and setting: then `CN1CCN(c2cc3c(nn2)Oc2ccccc2N3C)CC1`, with “inactive”. On the same count and under the same terms, the entry for `CC(C)OC(=O)c1cc(C(=O)OC(C)C)cc([N+](=O)[O-])c1` is “inactive”.
